From PubChem
Most compounds without a hit are left out; they make up all but 3.3% or so of the library.
MITF TRPM1 HTS: increases MITF-driven TRPM1 promoter luciferase signal; SK-MEL-5 TRPM1-promoter luciferase, 24 h; % of positive control, neutral wells = 0; activation, % at 12.5 µM; actives 0.75% (n = 300,000); AID 588334;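 active = mean activation of at least 80% with every replicate also reaching 80%; inconclusive = mean reaches 80% but some replicate falls short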;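 also: 0% = neutral control wells and 100% = parthenolide positive control wells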
Wnt act: activators of Wnt/beta-catenin signaling; activation, % at 9.35 µM; Wnt/beta-catenin reporter cell assay, activator, plate reader; actives 1.2% (n = 300,000); AID 743398; in the data active = activation above about 30%, passing the limit was not always enough; inconclusive = no clear call, values can overlap the other calls;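 also: 0% = neutral control wells and 100% = positive control wells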
FXN GAA850 act: frataxin GAA850 promoter activation | actives 0.56% (n = 360,000) | HEK293 lucGAA850 FXN promoter luciferase reporter, 24 h; percent of 10 µM SAHA response | activation, % at 6 µM;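 active = activation above the average of all compounds screened plus 3 SD, cutoff fixed separately per campaign, cut at about 7.5% in these data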;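 also: 0% = DMSO wells and 100% = 10 µM SAHA wells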
esBAF inh: SWI/SNF esBAF complex inhibition | mouse ES cells, Bmi1-luciferase knock-in reporter, 24 h; 100% = twice the neutral-well signal | AID 602393 | reporter increase, % at 12.5 µM | actives 2% (n = 350,000); in the data active = activation above about 40%; inconclusive = no clear call, values can overlap the other calls;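 also: 0% = median of the plate's neutral control wells and 100% = double that signal; a rise in the Bmi1 reporter signal indicates esBAF inhibition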
C2C12 statin: suppressors of simvastatin-induced myotoxicity in C2C12 myotubes; ATP luminescence, 48 h; scaled: DMSO 0, geranylgeraniol control 100; rescue of ATP level, % at 7.49 µM; actives 0.78% (n = 330,000); AID 602340;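 active = mean ATP rescue above about 67%, or every replicate alone reaching that limit, limit read from the data, passing the limit was not always enough; inconclusive = no clear call, values can overlap the other calls; inactive = mean under the limit and some replicate under it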;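 also: myotubes were challenged with 10 µM simvastatin during compound exposure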
GAA30 counter: activates GAA30 frataxin promoter, counter-screen for GAA850 activators | shares compounds with FXN GAA850 act | HEK293 lucGAA30 FXN promoter luciferase, 24 h; DMSO = 0%, 5 µM ipriflavone = 100% | AID 588350 | activation, % at 6 µM | actives 66% (n = 1,900);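 active = mean activation above the mean of solvent-only control wells plus 3 SD, cut at about 22% in these data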;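 also: counterscreen of GAA850 promoter hits where activity marks nonselective or luminescence artifacts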
GAA850 confirm: confirmation of GAA850 frataxin (FXN) promoter activators; shares compounds with FXN GAA850 act; HEK293 lucGAA850 FXN promoter luciferase reporter, 24 h; 100% = activation by SAHA; activation, % at 6 µM; actives 86% (n = 1,900); AID 588351;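 active = mean activation above a set limit taken from the primary screen, cut at about 8% in these data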;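 also: 0% = DMSO wells and 100% = 10 µM SAHA wells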
Active calls of the source: *; ? = inconclusive; · = not tested or not shown.

SMILES	MITF TRPM1 HTS	Wnt act	FXN GAA850 act	esBAF inh	C2C12 statin	GAA30 counter	GAA850 confirm
O=C(Nc1ccc(NC(=O)c2cccc([N+](=O)[O-])c2)cc1)c1cccc([N+](=O)[O-])c1	·	5.6	2.2	6.5	-10.0	·	·
COc1cccc(S(=O)(=O)N[C@H]2C=C[C@@H](CC(=O)NC3Cc4ccccc4C3)O[C@H]2CO)c1	·	·	·	0.5	-12.3	·	·
Cc1cc(C(=O)COC(=O)c2nccnc2N)c(C)n1C	61.8	13.8	9.1*	-21.3	4.7	104.0*	31.7*
O=C(c1ccc(-c2ccc([N+](=O)[O-])cc2)o1)N1CCCCC1	50.8	75.4*	8.5*	·	·	125.3*	44.0*
O=C(Nc1ccc2oc(-c3cccc4ccccc34)nc2c1)c1ncn[nH]1	58.0	·	8.8*	31.6	47.1	104.5*	40.6*
C[C@H](CO)N1C[C@H](C)[C@H](CN(C)S(=O)(=O)c2ccccc2)Oc2ccc(NC(=O)NC3CCCCC3)cc2CC1=O	-2.3	-4.1	8.5*	-2.5	2.4	21.7	9.2*
O=c1[nH]c2ccccc2nc1Cc1ccc(Cl)cc1	3.1	-6.6	0.5	0.2	-7.4	·	·
CN1CCN(C(=O)CCNC(=O)Cn2ccc3ccccc3c2=O)CC1	·	-2.1	1.0	2.3	0.7	·	·
CC1CCN(c2ccc(NC(=S)NC(=O)c3ccco3)cc2)CC1	16.6	·	7.9*	45.8*	5.9	68.7*	31.9*
CN(C)c1ccc(NC(=O)Nc2ccc3c(c2)nnn3C)cc1	·	11.5	3.4	38.9	-7.6	·	·
CC(C)(C)Cc1nnc(NC(=O)c2ccc([N+](=O)[O-])cc2)s1	38.7	17.4	2.0	·	·	·	·
C[C@@H]1CCCCO[C@H](CN(C)Cc2ccc3c(c2)OCO3)[C@H](C)CN([C@H](C)CO)C(=O)c2cc(NC(=O)Nc3ccccc3)ccc2O1	·	·	·	-0.3	·	·	·
C[C@@H]1CN([C@@H](C)CO)C(=O)Cc2cc(NC(=O)C3CC3)ccc2O[C@H]1CN(C)S(=O)(=O)c1cccs1	·	·	·	-1.2	-5.7	·	·
Cc1ccc(-n2nc3ccc(NC(=O)C(C)C)cc3n2)cc1	111.1*	-3.9	7.9*	100.2*	-2.5	106.1*	37.5*
O=c1cc(O)n(-c2ccccc2)c(=S)[nH]1	·	·	-0.8	32.9	-3.9	·	·
Nc1nc(N)nc(-c2ccc(Oc3ccccc3)cc2)n1	20.7	-1.4	10.9*	19.7	-15.2	26.8*	13.8*
O=C(Nc1ccc2c(c1)OCO2)Nc1ccc2c(c1)OCO2	74.6	29.5	4.5	·	·	·	·
O=C(O)c1cnn(-c2nc(-c3ccc(Cl)c(Cl)c3)cs2)c1C(F)(F)F	38.9	3.1	8.1*	18.5	16.2	59.6*	31.8*
C[C@H](CO)N1C[C@H](C)[C@H](CN(C)S(=O)(=O)c2ccccc2)Oc2c(NC(=O)C3CCOCC3)cccc2C1=O	·	·	·	-1.5	0.4	·	·
COC(=O)C[C@H]1CC[C@H]2[C@H](COc3ccc(NC(=O)c4cccc(F)c4)cc3C(=O)N2C)O1	·	·	·	-1.2	-3.6	·	·
Fc1cccc(/C=N/Nc2ncnc3nc[nH]c23)c1	73.0	28.0	10.4*	-21.8	-4.6	113.1*	48.7*
CCOC(=O)c1sc(-c2ccccc2)cc1N	·	53.8*	8.9*	67.1*	6.7	86.6*	23.2*
